Hit rate of the full screen: of about 48,000 compounds, about 13,000 (27%) showed an effect of 50% or more. The list shows a part of the results.
test system: Wolbachia pipientis; assay: Anti-Wolbachia Cell-Based Screen; assay type: functional; parameters: scale not given: in the data most compounds retested in dose-response had high values; settings: 5 µM

| SMILES | Percent Effect [%] |
| --- | --- |
| Cc1cnn(C2CCCN(C(=O)Cn3ccc(=O)n(C)c3=O)C2)c1 (configuration not stated) | -20.71 |
| CN1CCC2(CCN(c3ncc(F)cn3)CC2)C1=O.O=C(O)C(F)(F)F | 5.555 |
| Cc1ccc(S(=O)(=O)N(C)Cc2cnccn2)cc1N(C)C | -3.361 |
| COC(=O)c1cc(NCc2cscn2)ccc1C | 4.935 |
| Cc1[nH]c2ccccc2c1CCNc1ncnc2c1CCNCC2 | -9.659 |
| CO[C@H]1CC[C@H]2[C@H]1OCCN2Cc1ccc(F)c(F)c1.O=C(O)C(F)(F)F | 110.9 |
| Cn1ccnc1CN1CCCCC1Cn1cccn1 (configuration not stated) | 5.027 |
| CCNC(c1ccc(CC)cc1)c1cccnc1 (configuration not stated) | 93.88 |
| Cn1c(C(F)(F)F)nn(CCNC(=O)c2nc3ccccc3s2)c1=O | -27.26 |
| Cc1nn(C)c(N2CCOCC2)c1CNC(c1cccs1)C(C)C (configuration not stated) | 11.33 |
| COc1ccc(CN(Cc2cn(C)nc2C)CC2CCCO2)c(OC)c1 (configuration not stated) | 138 |
| N#Cc1ccccc1C(=O)N1C[C@H](CO)C[C@H](CN2CCCC2)C1 | 4.936 |
| Cc1ccc(N2CCCC(NCc3ccc(-n4ccnc4)cc3)C2)nn1 (configuration not stated) | 9.457 |
| O=C(c1cncc(F)c1)N1CCC(c2ncc[nH]2)CC1 | 103.6 |
| CCOCc1cnc2n1CCN(C(=O)c1ccccc1)C2C (configuration not stated) | 105.6 |
| Cc1ccc(O)c(C(=O)NCCS(=O)(=O)Cc2ccccc2)c1 | 0.3485 |
| Cc1c(C)n(Cc2ccccn2)c2nc3c(c(N)c12)CCCC3 | 5.52 |
| O=C(O)CSc1nnc(-c2ccn[nH]2)n1-c1ccccc1C(F)(F)F | -29.49 |
| CC(C)(C)OC(=O)N1CCC(NC2CC2)CC1 | -10.91 |
| CC(CO)Nc1ccc(-c2nc(Cc3ccc(F)cc3)no2)cn1 (configuration not stated) | -69.59 |
| O=C(Cn1ccc2ccc(Br)cc21)NC[C@@H]1CCCN2CCCC[C@H]12 | 19.6 |
| COc1cccc(CN2CCN(C(=O)Nc3nc(C)ns3)CC2=O)c1 | -7.215 |
| Cc1cc(N2CCc3c(ncn3C)C2)nc(N)n1 | -0.5866 |
| COc1ccccc1S(=O)(=O)N1CC(N(C)C)Cc2ccccc21 (configuration not stated) | 4.709 |
| CN(C)S(=O)(=O)Nc1ccc(-n2nncc2C(F)(F)F)cc1 | -14.8 |
| Cc1ccc(=O)n(Cc2csc(N(C)C3CC3)n2)n1 | 2.512 |

| SMILES | Percent Effect [%] |
| --- | --- |
| O=C(O)C(F)(F)F.O=C1CC[C@]2(CC[C@@H](NC3CCOCC3)CC2)N1Cc1ccccc1 | -21.38 |
| CCCc1nc(NC2(COC)CCCC2)c2cnn(C)c2n1 | 85.47 |
| Brc1ccc2[nH]c3c(c2c1)CCCC3c1nn[nH]n1 (configuration not stated) | 153.1 |
| O=C(NCCc1nc(-c2cccnc2)no1)c1ccc(C2CCCO2)s1 (configuration not stated) | 9.289 |
| COc1cccc(CCC2CCCN(C(=O)c3ccccn3)C2)c1 (configuration not stated) | -14.56 |
| CCn1/c(=N/C(=O)CSCC(=O)Nc2nccs2)sc2ccccc21 | 6.405 |
| Cc1ccsc1-c1nc(CN(C)Cc2noc(C(C)C)n2)c(C)o1 | 10.67 |
| Cc1noc(C)c1CN1CCCC(CN(C(=O)OC(C)(C)C)C(C)C)C1 (configuration not stated) | -2.017 |
| Cc1cccc(CN2CCC3(CC2)NC(=O)CC3c2ccccc2)n1.O=C(O)C(F)(F)F (configuration not stated) | 109.2 |
| Cc1cccc2c1nc1n2[C@@H](CNC(=O)c2cnccn2)COC1 | -0.5308 |
| CCN(CC)CCNc1ncc(-c2cc(C)no2)c(-c2ccoc2C)n1 | -6.629 |
| Cc1ccccc1C(=O)NC[C@@H]1CCN(C(=O)c2cccn2C)C[C@H]1O | 2.167 |
| COc1ccc(CN(C)C2CCN(S(C)(=O)=O)CC2)c2cccnc12 | 1.454 |
| Cc1cc(C(C)NC(=O)CCn2nnc3ccccc3c2=O)c(C)o1 (configuration not stated) | 5.131 |
| O=C(NCC(O)CN1CCc2ccccc2C1)Nc1cccnc1 (configuration not stated) | 1.395 |
| CC(C)N(C)C(=O)C1CSCN1S(=O)(=O)c1cc(Cl)ccc1Cl (configuration not stated) | -2.04 |
| O=C(Nc1nncs1)N1CCC(CCO)CC1 | -8.889 |
| CS(=O)(=O)N[C@@H]1CN(Cc2ccoc2)C[C@@H]2CCCO[C@@H]21 | -8.721 |
| COC(=O)c1cc2c(OC)c(OC)c(OC)cc2[nH]1 | 120.2 |
| CSc1ncccc1C(=O)N1CCC2(CC1)c1nc[nH]c1CCN2C | 9.792 |
| CC(C)c1ccc(CN2CCN(C(=O)c3cc(C4CC4)[nH]n3)CC2)cc1 | 100.6 |
| O=S1(=O)NC2(CCCN(CCc3ccccc3)C2)COc2ccccc21 (configuration not stated) | 103.7 |
| COc1ccc(F)cc1C(C(=O)O)N1CCCN(C2CCCC2)CC1 (configuration not stated) | 11.4 |
| Cc1cc(C)c(C(=O)NC(CN2CCCC2)c2ccccc2)c(=O)[nH]1 (configuration not stated) | 1.71 |
| NC(=O)c1nc(-c2ccc(Cl)cc2Cl)oc1N | 118.4 |
| Cc1cccc(CNC2(CCO)CCOCC2)c1C | -7.231 |

| SMILES | Percent Effect [%] |
| --- | --- |
| Cc1cc(Cc2ccccc2C)cc(C2CCCNC2)n1 (configuration not stated) | 111.5 |
| CCn1c(CN2CCCC2)nnc1C1CCN(Cc2ccc(C)o2)CC1 | 10.89 |
| CCN1CCN(S(=O)(=O)N2CCc3ccccc3C2)[C@H]2CS(=O)(=O)C[C@H]21 | -15.22 |
| CNC(=O)CN1CC[C@H]2CN(C(=O)c3ccoc3)C[C@H]2C1.O=C(O)C(F)(F)F | 90.52 |
| COC(=O)N1CCCN(C(=O)NCc2ccc(Cl)s2)CC1 | 11.92 |
| CCSc1ncc(CN(Cc2cnn(C)c2)CC(C)C)cn1 | -10.44 |
| CCC1(C(=O)O)CCCN(CCOCc2ccccc2)C1 (configuration not stated) | 2.602 |
| CC1CN(C)CCN1C(=O)c1ccc(-n2cnnc2)cc1 (configuration not stated) | -8.678 |
| O=c1[nH]cc(N2CCOCC2)c(=O)[nH]1 | 76.31 |
| O=C(CN1CCCC(c2ccc(C(=O)O)cc2)C1)NC1CC1 (configuration not stated) | -9.643 |
| CN1CCN(C(=O)NC2CCCC2)Cc2cccnc21.O=C(O)C(F)(F)F | -7.276 |
| CCC(C)NC(=O)Cn1ncc2c1c(C)nn2CC (configuration not stated) | 78.16 |
| CC(C1CCN(Cc2ccc(OC(F)F)cc2)CC1)N1CCOCC1 (configuration not stated) | 6.94 |
| Cc1cccc(CN2CCCC(O)(CNCCc3c[nH]cn3)C2=O)c1 (configuration not stated) | 23.49 |
| Cn1cc(-c2csc(N3CCSCC3)n2)cn1 | -8.104 |
| Cc1ccc(CNCCS(=O)(=O)N2CCOCC2)cc1C | -37.41 |
| CCn1cnnc1C1CCN(C(=O)c2cnc(C3CC3)s2)CC1 | -9.527 |
| CC(=O)N1CCC(c2nc3ccc(NC4CCC4)cn3n2)CC1.O=C(O)C(F)(F)F | 124.1 |
| CC(C)c1nnc2ccc(N3CCC(C(=O)Nc4nccs4)CC3)nn12 | 11.38 |
| COc1ccc2cc(C3CN(C(=O)N(C)C)CCO3)ccc2c1 (configuration not stated) | 8.393 |
| NS(=O)(=O)c1cnn(-c2ccc(NC(=O)C3CCCCC3)cn2)c1 | -15.76 |
| CCN1CCn2c(C)cnc2C12CCN(C(=O)c1ccco1)CC2.O=C(O)C(F)(F)F.O=C(O)C(F)(F)F | 97.51 |
| CN1CC(C(=O)NCCOc2ccc3c(c2)OCO3)CC1=O (configuration not stated) | 106.4 |
| CCC(C)NC(=O)Cn1ccc2sc(C)cc2c1=O (configuration not stated) | 106.2 |
| Cc1ccc(C(=O)N2CCC(c3nccn3Cc3ccncc3)CC2)s1 | -4.938 |
| CCOc1cccc2c1OCC(=O)N(c1ccc3c(c1)OCO3)C2 | 112.1 |

| SMILES | Percent Effect [%] |
| --- | --- |
| Cc1ccc(N(CCC#N)C(=O)CN2CCCC2c2cccs2)cc1 (configuration not stated) | -26.13 |
| CCC[C@@H]1CN(C(=O)c2cc3ccccc3s2)C[C@H]1NS(C)(=O)=O | -8.95 |
| Cc1cccc(C(C(=O)NC(C)(C)CN2CCCC2)N(C)C)c1 (configuration not stated) | 106.7 |
| Cc1cnn(CC2CCCCN2Cc2nnc(C3CC3)n2C)c1 (configuration not stated) | 0.7799 |
| Cc1cc(C)n(NC(=O)c2ccc(Cl)cc2Cl)c(=O)c1 | 111.9 |
| COc1ccccc1N1CCCC(Nc2nccnc2C#N)C1 (configuration not stated) | -6.167 |
| Clc1cnccc1N1CCCOCC1 | 1.077 |
| c1cc(-c2nccn2CCc2nc3c(s2)CCC3)ccn1 | 7.441 |
| COC(=O)c1ccc(N(C)C2CCC2)nn1 | -14.02 |
| CC(CN1CCOCC1)NCc1nncn1C1CCCCC1 (configuration not stated) | -12.38 |
| Cc1nc(NC(=O)N2CCCC(N(C)C)C2)nn1C (configuration not stated) | -14.3 |
| O=C(c1ccnnc1)N1CC[C@@H](O)[C@@H]1Cc1ccccc1 | 101.5 |
| Cc1cc(CN2CCCC2)cc(Oc2ccc3c(c2)CC(CN)O3)c1 (configuration not stated) | 4.792 |
| O=C(NCCCN1CCOCC1)c1ccc(-n2ccc3ccccc32)s1 | 91.37 |
| CCN(CC(=O)NC)C(=O)c1sc(Cc2ccccc2)nc1C | -6.036 |
| O=C(NCC(O)COc1cccc(F)c1)c1ccoc1 (configuration not stated) | 11.74 |
| CC(C)Nc1nc(N2CCCC2)nc2c1CN(S(C)(=O)=O)CC2 | 105.6 |
| COc1ccc(CN2CCOC3(CCCN(c4nnc(C)o4)C3)C2)cc1.O=C(O)C(F)(F)F (configuration not stated) | -9.107 |
| COCCCn1c(CN2CCCC(O)C2)cnc1S(=O)(=O)C1CCCC1 (configuration not stated) | -2.252 |
| COCCOc1ncccc1CNC(=O)N1CCCCCC1 | 13.83 |
| CCS(=O)(=O)N1C[C@H]2CN(Cc3cccc(C)c3)C(=O)[C@H]2C1 | 103 |
| Cc1cccc(C)c1OC1CN(C(=O)C2CCN(C(=O)N(C)C)CC2)C1 | -8.295 |
| Cc1ccc(CN2CCC(O)(Cn3ccc4ncccc43)CC2)o1.Cl | 100 |
| COCCCNC(=O)CN(C)C(C)c1nc(C)no1 (configuration not stated) | 131.6 |
